Assay outcomes as filed in PubChem BioAssay.
The list is not random: actives were taken first. Their share in the collection is about 8%.
MCF10A rerep: induces DNA re-replication in MCF 10a normal breast cells. MCF 10A DNA re-replication, Hoechst nuclear intensity, 48 h. Potency, µM (titrated, usually from 46.1 µM), for the others: top-dose activity, positive = re-replication, usual class: activators. AID 624296. 2.9% of 350,000 active; further: % of control where 0% means no effect; nearly all actives have a fitted effect of over 50% in size
KB-3-1 tox: kills parental KB-3-1 adenocarcinoma cells. 1.4% of 400,000 active. KB-3-1 viability, CellTiter-Glo ATP luminescence, 72 h. Potency, µM (doses to about 46.1 µM), hits mostly cytotoxic; further: on the % scale 0 is the no-effect control and ±100 the full control effect; nearly all actives have a fitted effect of over 60% in size
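Parental KB-3-1 adenocarcinoma cells in phenol-red-free DMEM with 10% FBS were pin-treated with compounds at several concentrations, incubated 72 h at 37 °C, and viability read by CellTiter-Glo luminescence; concentration-effect curves were fitted after normalization.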
HT1080-NT tox: kills 2HG-producing HT-1080-NT fibrosarcoma cells | HT-1080-NT fibrosarcoma viability, CellTiter-Glo ATP luminescence, 48 h | Potency, µM (titrated, usually from 46.1 µM), without a hit: top-dose activity, negative = less viability, most hits filed as cytotoxic | 1.6% of 360,000 active | AID 686970;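 further: NT is the 2HG producing partner of a matched IDH1 knockdown line; 0% = DMSO-treated cells and -100% = media-only wells without cells; nearly all actives have a fitted effect of over 55% in size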
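750 cells/well, RPMI + 5% FBS; 2 h settle, compound pin-transfer, 48 h at 37 degrees C. CellTiter-Glo 10 min RT, luminescence. Normalized to DMSO and media-only wells.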
HT1080 IDH1KD tx: kills HT-1080 cells with IDH1 knockdown. HT-1080 IDH1 knockdown viability, ATP luminescence, 48 h. Potency, µM (highest dose often 46.1 µM), without a hit: top-dose activity, negative = toxicity, usual class: cytotoxic. 2% of 360,000 active. AID 686971;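 further: 0% = DMSO wells and -100% = cell-free medium wells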
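Knockdown cells (IDH1KD HT-1080) received compounds 2 h after plating at 750 cells/well and were kept 48 h at 37 °C in 5% FBS RPMI. A CellTiter-Glo luminescence read gave % activity for curve fitting.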
KB-V1 MDR tox: KB-V1 MDR subline cytotoxicity; Potency, µM (doses to about 46.1 µM), actives largely listed as cytotoxic; AID 1347076; KB-V1 MDR cells viability, CellTiter-Glo, 72 h; 3.4% of 400,000 active; further: on the % scale 0 is the no-effect control and ±100 the full control effect; nearly all actives have a fitted effect of over 60% in size
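Drug-selected KB-V1 cells, grown in DMEM lacking phenol red with 10% FBS, receive compound titrations; after three days at 37 degrees C, surviving cell ATP is quantified by CellTiter-Glo luminescence and responses normalized and curve-fitted.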
SW480 rerep: inducers of DNA re-replication in SW480 colon cancer cells; SW480 DNA re-replication, Hoechst DNA content imaging, 48 h; 1.8% of 340,000 active; Potency, µM (top dose mostly 46.1 µM), for the others: at the highest dose re-replication activation, most hits filed as activators; AID 624297; further: % of control where 0% means no effect; nearly all actives have a fitted effect of over 55% in size
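250 cells/well; 23 nL cpd via pin tool; 48 hr, 37 C, 5% CO2; Hoechst 40 min; imager read of total nuclear intensity, ex 405/em 500-530 nm.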
Numbers without * were called inactive; i = inactive; ? = inconclusive; nt = no result given; ! = not active in a repeat; [ ] = another dose, or the depositor's remark. The call rests on the fitted dose curve; in most records, active means well fitted curve in the direction sought with a large enough effect; inconclusive means small, poorly fitted or top-dose-only effect, or another doubt; inactive means no such curve, though single readings can be large; an effect the other way counts as inactive or inconclusive. Potency means the concentration at half of the fitted maximal effect.

SMILES	MCF10A rerep	KB-3-1 tox	HT1080-NT tox	HT1080 IDH1KD tx	KB-V1 MDR tox	SW480 rerep
Oc1ccc(NC(=S)N=Nc2c(O)[nH]c3ccc(Br)cc23)cc1	?	i	?	20.6µM*	?	?
CCc1nc(N2CCC(C)CC2)c2oc3ccccc3c2n1	18.4µM*	i	?	?	9.2µM*	?
CCOC(=O)C[C@H]1c2ccccc2S(=O)(=O)N1Cc1cc(OC)c(OC)c(OC)c1	-1.4%	i	-2.5%	-1.8%	?	-5.8%
Cc1ccc(CN2CCCCC2C(=O)Nc2ccc(Oc3cccnc3)cc2)o1 (stereo not drawn)	14.6µM*	5.17µM*	?	-20.6%	8.2µM*	16.4µM*
CN(C(=O)CN1C(=O)S/C(=C\c2ccc(F)cc2)C1=O)C1CCS(=O)(=O)C1 (stereo not drawn)	10.0%	i	23.2%	-7.1%	?	4.9%
CC(C)(C)NC(=O)c1ccc2c(c1)N(CC(=O)N1CCCC1)C(=O)C(C)(C)O2	?	i	2.5%	-1.2%	?	9.6%
CCOc1cc(/C=N/NC(=O)c2nn(C)cc2Br)ccc1OCc1ccccc1	16.6%	i	-0.8%	9.8%	16.4µM*	-1.3%
O=C(NCc1ccc(Cl)cc1)C(=O)Nc1cccc(Br)c1	nt	?	nt	nt	i	nt
Cn1c(N2CCN(C(c3ccccc3)c3ccccc3)CC2)nc2ccccc21	23.1µM*	?	?	?	?	?
CCN(CC)C(=O)[C@H]1CC(CC(=O)NCCC2=CCCCC2)C(=O)N2CCc3c([nH]c4ccccc34)[C@]12C (stereo partly drawn)	3.1%	i	-1.4%	-10.7%	i	?
CC(C)C(=O)N1CCN(c2nc(-c3ccccc3)c3c(c2C#N)CCCC3)CC1	18.4µM*	i	?	?	?	?
Nc1nc(Nc2cccc(F)c2)nc(NCc2ccco2)c1[N+](=O)[O-]	?	?	9.2µM*	25.9µM*	?	?
O=C(N/C(=C/c1ccco1)C(=O)N1CCCCCC1)c1cccs1	-4.6%	i	-6.7%	?	20.6µM*	-10.0%
CCN(CC)c1ccc2cc(C=O)c(=O)oc2c1	11.6µM*	?	1.4%	-10.2%	i	?
N#Cc1c(N2CCCC2)nc(N)c2c(N)nc(N3CCCC3)cc12	?	?	-20.2%	-26.0%	0.731µM*	?
COc1ccc(NS(=O)(=O)c2ccc(N3CCCCC3)c(N)c2)cc1	9.4%	20.6µM*	-19.1%	-25.7%	?	-3.6%
COc1[nH]c(/N=C/c2ccco2)c(C#N)c1C#N	nt	?	nt	nt	i	nt
Cc1ccc(CNC(=O)Cn2ncc3c([nH]c4ccc(C)cc43)c2=O)cc1	nt	i	nt	nt	i	nt
CC/C(=C\c1ccc(N(C)C)cc1)c1ccncc1	?	20.6µM*	?	?	10.3µM*	?
COc1ccc(-c2sc(NC(C)=O)nc2-c2ccccc2)cc1	?	?	-6.6%	-15.2%	18.4µM*	?
N#CCCN(C(=O)COC(=O)c1cccc(S(=O)(=O)N2CCCCCC2)c1)c1ccc(F)cc1	0.3%	i	-2.3%	14.7%	13µM*	-1.8%
COc1cccc(NC(=O)C2(C)CCN2C(=O)Cc2ccc(C(C)C)cc2)c1 (stereo not drawn)	nt	i	-21.6%	-28.9%	i	nt
O=C1CCc2cc(S(=O)(=O)Nc3cccc(Br)c3)ccc2N1	nt	i	nt	nt	i	nt
CC(=O)N1CCN(c2ncnc3sc(-c4ccccc4)cc23)CC1	14.5%	i	0.0%	-9.5%	i	-59.6%
Cc1cc(C)n2cc(CSc3nc4cc(Cl)ccc4o3)nc2n1	1.3%	i	2.5%	1.9%	i	-7.0%
SMILES	MCF10A rerep	KB-3-1 tox	HT1080-NT tox	HT1080 IDH1KD tx	KB-V1 MDR tox	SW480 rerep
CCc1c(C)nc2c(-c3ccccc3OC)c(C)[nH]n2c1=O	-1.2%	i	15.1%	4.7%	i	-7.0%
COC(=O)[C@@]12C[C@@H](CC(=O)N3CCOCC3)C(=O)N(CCc3ccc(OC)c(OC)c3)C1=CCC(C)(C)C2	nt	i	15.3%	8.4%	i	nt
O=C(NCC(c1cccs1)N1CCOCC1)c1ccc(Cl)nc1 (stereo not drawn)	18.4µM*	?	?	?	?	?
COc1ccc(/C=C2/CCCC(CN(C)C)C2=O)cc1 (stereo not drawn)	2.91µM*	?	5.7%	8.2µM*	?	9.2µM*
Cc1cc(C)nc(SCC(=O)OCC(=O)Nc2ccccc2)n1	5.6%	i	12.1%	8.4%	?	1.5%
Cc1ccc(OCC(=O)Nc2ccc(OCc3cc(=O)n4cccc(C)c4n3)cc2)cc1C	nt	i	nt	nt	i	nt
O=C(NCC(=O)N1CCCC(C(F)(F)F)C1)c1ccc2ccccc2c1 (stereo not drawn)	7.5%	i	0.7%	-2.2%	i	18.4µM*
CN1CCN(C(=O)CCN2C(=O)/C(=C/c3cccc(Br)c3)SC2=S)CC1	14.6µM*	?	14.6µM*	?	i	?
CCN(CC)C(=S)SCC(=O)c1ccc(F)cc1	?	?	?	?	18.4µM*	?
C(=N\N1CCN(C2c3ccccc3-c3ccccc32)CC1)/c1cccnc1	?	i	-15.7%	-9.4%[9.24 µM]	?	-6.3%
COc1ccc2c(CC(=O)NCCN3C(=O)S/C(=C\c4cccnc4)C3=O)coc2c1	3.7%	i	4.0%	-7.3%	i	0.2%
Cc1nc(-c2ccc3c(c2)CCC(=O)N3)cs1	-1.4%	?	2.7%	-11.3%	1.3µM*	-118.6%
COC(=O)c1cccnc1NC(=S)NNC(=O)c1ccccc1	26.6%	i	18.4%	14.4%	i	-4.0%
O=c1cc2nc(-c3ccccc3F)nc(SCc3ccc(Br)cc3)n2[nH]1	nt	i	nt	nt	i	nt
Cc1ccc(CCNC(=O)c2ccc(CS(=O)(=O)Cc3ccccc3F)o2)cc1	27.2%	i	-6.9%	-4.7%	5.8µM*!	2.0%
CC1CCCCC1NC(=O)/C(C#N)=C/c1ccc2c(c1)OCCO2 (stereo not drawn)	14.1%	18.4µM*	-13.7%	-8.7%	?	?
O=C(NCCCC(NC(=O)OCc1ccccc1)C(=O)O)OCc1ccccc1 (stereo not drawn)	0.8%	i	1.0%	-0.4%	i	-0.4%
